From PubChem BioAssay (NCI)
About 83,000 compounds went through this panel and 20% of them were active in at least one assay; those are over-represented in the sample as a whole.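 Cells were grown in 96-well plates and exposed to the test compound at a single concentration for 48 hours; results are reported as percent growth, with values below 10 considered active.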 Values without a mark were called inactive. The source made the active and inactive calls.

Each compound was assayed on MDA-MB-468 breast (assay: NCI-60 one-dose screen, 48 h (100 = growth as untreated, 0 = no growth, -100 = all killed)). Conditions: 10 µM unless noted.
For `CCCCCCCC/C=C\CCCCCCCC(=O)Oc1cccc2cccnc12`, the growth was 121%. With `NC(=O)CC1(O)C=C(Br)C(=O)C(Br)=C1` the growth was -9.32% (active). `c1cnc2[nH]cc(-c3nc(-c4ccsc4)cs3)c2c1` showed a growth of 74.6%. Work on `O=C1CC(c2cccc(F)c2)c2c(n[nH]c2-c2ccc(Cl)cc2)N1` (stereo not drawn) yielded a growth of 68.4%. With `COc1cc(-c2ncn(/C=C\c3nnco3)n2)cc(C(F)(F)F)c1` the growth was -28.9% (active). With `CN(C)c1ccc(CNCCO)cc1` the growth was 105%. Work on `CCc1nc(C(N)=O)c(Nc2ccc(N3CCC(N4CCN(C)CC4)CC3)c(OC)c2)nc1NC1CCOCC1` yielded a growth of 69.7%. Work on `CC(=O)O[C@H]1CC[C@]2(C)[C@H]3CC=C4[C@@H]5CC(C)(C)CC[C@]5(C(=O)OCC(COC(=O)C(Cl)Cl)(COC(=O)C(Cl)Cl)NC(=O)C(Cl)Cl)CC[C@@]4(C)[C@]3(C)CC[C@H]2C1(C)C` yielded a growth of 58.7%. Compound `COc1cc(-c2nc3ccccc3o2)cc(CN2CCCCC2)c1O` has a growth of 67.1%. For `COc1ccc(C(=O)c2sc3nc4c(c(-c5cccnc5)c3c2N)CCCC4)cc1OC`, the growth was 102%. With `C=C1C(=O)O[C@H]2[C@H]1CC/C(COC(=O)NCc1ccc(Cn3c(=O)sn(CCCl)c3=O)cc1)=C\CC[C@@]1(C)O[C@@H]21` the growth was 5.52% (active). In the case of `Cc1ccc(-n2c(/C=C3\C(=O)Nc4ccccc43)ccc2CO)cc1`, the growth was 45.1%. With `O=S(=O)(c1ccccc1)n1cc2c(c1-c1ccccc1)CCc1sc(Nc3ccccc3)nc1-2` the growth was 73.3%.
